Screening results as filed in PubChem.
Pf growth 48h: inhibits P. falciparum growth in the first generation, 48 h | P. falciparum luciferase growth in erythrocytes, 48 h | Potency, µM (doses to about 28.7 µM), inactives show top-dose activity change, negative = inhibition, hits mostly inhibitors | 310,000 compounds, 5.9% hits; active = well fitted inhibition curve with a large enough effect; inconclusive = small, poorly fitted or top-dose-only effect, or another doubt; inactive = no such curve, though single readings can be large or run the other way; also: % is scaled to controls: 0 for no effect and ±100 for the full control effect
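A one-generation exposure of luciferase-tagged malaria parasites in RPMI 1640/Albumax erythrocyte culture, 37 C and 5% CO2. Inhibition is inferred from decreased luminescence after adding detection reagent.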
NS1 inh: influenza NS1 inhibition; Potency, µM (highest dose often 46.1 µM), for inactives: top-dose activity, positive = more growth; 270,000 compounds, 0.4% hits; also: actives are rising curves; nearly all actives have a fitted effect of over 50% in size
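Compounds were scored for reversing the slow growth caused by influenza A NS1 in S. cerevisiae, measured by optical density at 600 nm. Assay medium contained 2% galactose at pH 6.0; NS1-free yeast of the same strain were the positive control.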
SARS PLP yeast: inhibitors of SARS-CoV papain-like protease in yeast | Potency, µM (highest dose often 32.9 µM), for inactives: top-dose activity, positive = growth rescue, usual class: activators | AID 485353 | 330,000 compounds, 0.19% hits | S. cerevisiae expressing SARS-CoV PLpro, growth rescue; also: 0% is about no effect; nearly all actives have a fitted effect of over 55% in size
Pf growth 96h: P. falciparum growth inhibition at 96 hours; 320,000 compounds, 6.9% hits; Potency, µM (doses to about 28.7 µM), without a hit: at the top dose activity change, negative = inhibition, actives largely listed as inhibitors; P. falciparum luciferase reporter growth, 96 h; AID 504834; active = well fitted inhibition curve with a large enough effect; inconclusive = small, poorly fitted or top-dose-only effect, or another doubt; inactive = no such curve, though single readings can be large or run the other way; also: % is scaled to controls: 0 for no effect and ±100 for the full control effect
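Two parasite generations (96 h, 37 C, 5% CO2) of compound exposure in infected erythrocytes (0.05% parasitemia, 2% hematocrit). Luciferase-reporter P. falciparum; decreased luminescence indicates inhibited growth, aimed at apicoplast-acting delayed death.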
An asterisk follows results filed as active; u = inconclusive; x = no result shown; [ ] = dose if it differs, or a comment. Sampled rows, rich in hits. Any-hit rate of the full collection: about 10%. Unless noted, calls follow the shape of the full dose curve. Potency is read from the fitted curve at half-maximal effect.

SMILES	Pf growth 48h	NS1 inh	SARS PLP yeast	Pf growth 96h
S=C1Cc2ccccc2C(c2ccc(Cl)cc2)N1 (stereo not drawn)	x	u	0.0%	-11.3%
CCN(CC)CCNc1nc(-c2ccccc2)c2c(c1C#N)CC(C)(C)OC2	x	3.8%	-4.4%	8.28µM*
CN(C)C(CNC(=O)c1ccc(NC(=O)CC#N)cc1)c1ccccc1 (stereo not drawn)	u	x	-2.6%	u
C[C@@]12CCC=C[C@H]1[C@H](c1ccc(C(F)(F)F)cc1)N(Cc1ccccc1)C2=O	u	-56.0%	-16.6%	10.4µM*
Cc1noc(C)c1CSCC(=O)N1CCN(c2ccc([N+](=O)[O-])cc2)CC1	x	-46.5%	-1.9%	11.7µM*
CCc1cc(=O)oc2cc(OC(C)C(=O)NCC3CCC(C(=O)O)CC3)c(Cl)cc12 (stereo not drawn)	24.1%	13.3%	1.6%	u
Cc1ccccc1OCC(=O)NNC(=O)c1ccoc1C	-17.0%	x	0.5%	-11.6%
CCc1ccc(N(C(=O)c2snc(C(N)=O)c2N)C(C(=O)NCC2CCCO2)c2ccco2)cc1 (stereo not drawn)	u	3.0%	-5.8%	11.2%
Cc1nc2c(c(C)nn2-c2ccccc2)c(C)c1CCC(=O)Nc1ccc(CN2CCCC2)cc1	u	6.3%	-0.8%	2.08µM*
O=C(c1ccc(Cl)c(S(=O)(=O)Nc2ccccc2C(=O)N2CCc3ccccc3C2)c1)N1CCc2ccccc2C1	10.4µM*	u	-3.1%	u
O=C(Nc1ccncc1)C1c2ccccc2Oc2ccccc21	5.86µM*	-9.6%	-3.9%	x
CCCn1c(NC(=O)c2ccc(F)cc2)nc2ccccc21	0.0%	x	-1.7%	0.0%
COc1ccc(/C=C/C(=O)Nc2cc(S(=O)(=O)N3CCOCC3)ccc2OC)cc1	x	x	0.7%	x
CCOC(=O)C1=NN(c2ccc([N+](=O)[O-])cc2)CC1C(=O)OC (stereo not drawn)	32.0%	-2.4%	u	u
O=C(NC1CCN(C(=O)Nc2cccc(Cl)c2)CC1)C1CCCCC1	-13.1%	10.5%	0.1%	1.1%
COc1ccccc1CCc1nnc(CCC(=O)NCCOc2cccnc2)o1	-5.5%	0.9%	0.6%	11.9%
O=C(CCc1ccccc1)Nc1ccccc1C(=O)NCc1ccco1	u	-7.1%	19.2%	13.1µM*
CCc1nc2c(cnn2-c2ccc(F)cc2)c(=O)n1-c1ccc(N2CCC(C)CC2)cc1	x	3.5%	-2.4%	3.29µM*
Cc1ccc(C)c(CN2C(=O)C3CCCN3c3ccc(S(=O)(=O)N4CCOCC4)cc32)c1 (stereo not drawn)	1.04µM*	11.1%	u	u
COCCNC(=O)c1cn(C)c2ccc(S(=O)(=O)N3CCCC3)cc2c1=O	13.3%	15.4%	-0.5%	-17.1%
COc1ccc(C(=O)NC2CC2)cc1OC1CCN(Cc2ccccc2)CC1	-14.5%	5.5%	3.8%	u
CCOc1ccc(C2c3c(oc4ccccc4c3=O)C(=O)N2c2ccc(C)cn2)cc1OC (stereo not drawn)	4.1%	-33.1%	4.2%	23.3%
COc1ccccc1CNC(=O)C(NC(=O)c1ccccc1)C(C)C (stereo not drawn)	13.1µM*	3.2%	-1.3%	-4.6%
COC(=O)c1cc(S(=O)(=O)NCc2cc(OC)c(OC)c(OC)c2)cn1C	7.9%	3.8%	4.1%	25.3%
Cc1ccccc1C(=O)N1CCC(C(=O)Nc2cccc(S(=O)(=O)N3CCCCC3)c2)CC1	14.7µM*	x	-2.0%	u
SMILES	Pf growth 48h	NS1 inh	SARS PLP yeast	Pf growth 96h
COc1ccc(-c2oc3cc(OC)c(O)c(OC)c3c(=O)c2OC)cc1O	u	-1.9%	-0.2%	10.4µM*
CC(C)(C)OC(=O)N[C@@H](Cc1ccccc1)C(=O)N[C@@H](CO)[C@H](O)[C@@H]1C[C@@H]1C(=O)NC1CC1	-1.0%	7.1%	5.9%	u
COc1ccc(OC)c(NC(=O)c2cc3oc4ccccc4c3cc2O)c1	4.15µM*	4.5%	0.4%	u
O=C(C1CCC(CNS(=O)(=O)c2cccs2)CC1)N1CCN(c2ccc(Cl)cc2)CC1 (stereo not drawn)	-17.9%	13.2%	-3.8%	177.4%
Cc1ccc(C(C(=O)NC2CCCCC2)N(Cc2ccco2)C(=O)Cn2cnc3ccccc32)cc1 (stereo not drawn)	11.7µM*	6.6%	-7.3%	-7.8%
O=C(CSc1nnc(COc2cccc3ccccc23)o1)N1c2ccccc2CCc2ccccc21	-29.9%	-3.8%	x	5.7%
COC(=O)c1ccc(Cn2nc([N+](=O)[O-])c(Br)c2C)cc1	u	-3.5%	-0.5%	-4.1%
O=C(N/C(=C\c1ccc(Br)cc1)C(=O)N1CCCC1)c1ccccc1F	9.9%	3.5%	0.1%	u
CCOC(=O)c1c(/N=C/N(C)C)sc(C)c1C	-17.7%	x	-1.8%	2.5%
Cc1ccc(NS(=O)(=O)c2ccc(OCC(=O)NCC3CCCO3)cc2)cc1 (stereo not drawn)	-0.7%	-4.4%	0.2%	9.28µM*
CCN(CCNCC(O)COc1ccccc1C(C)C)c1cccc(C)c1 (stereo not drawn)	3.29µM*	2.6%	-3.6%	5.22µM*
CCN(C(=O)CSc1nc2cc(C(F)(F)F)ccc2n1Cc1ccccc1)C1CCS(=O)(=O)C1 (stereo not drawn)	10.4µM*	6.2%	-32.0%	9.28µM*
Cc1nc2ccc(N)cc2c(=O)n1Cc1ccc(Cl)cc1	14.4%	-2.6%	21.8%	53.4%
CC1(C)CC(=O)C/C(=N\NC(=O)CCc2ccc(S(=O)(=O)N3CCOCC3)cc2)C1	-2.5%	x	3.7%	0.0%
S=C1NCN2CCN(CC2)CNC(=S)C(=S)NCN2CCN(CC2)CNC1=S	x	-7.6%	x	x
Cc1cccc(NCC(=O)N/N=C/c2ccc(Br)cc2)c1	12.4%	2.4%	0.2%	5.9%
CCCCOC(=O)C1=C(C)NC(=O)NC1c1ccc(N(C)C)cc1 (stereo not drawn)	18.3%	-1.5%	3.2%	175.5%
CCS(=O)(=O)c1nc(S(=O)(=O)c2ccc(C)cc2)c(NCc2ccccn2)s1	-24.4%	x	0.6%	-33.5%
Cc1cc(N2C(=O)Cc3ccccc3C2=O)ccc1C(C)C	14.5%	8.7%	-2.7%	9.8%
Cc1ccc(CN2CCC(n3nccc3NC(=O)CCOc3ccccc3)CC2)o1	-18.1%	-2.6%	-2.1%	36.8%
CCCCn1c(NC(=O)c2ccccc2)nc2ccccc21	u	-118.1%	4.7%	4.65µM*
COc1ccccc1C(=O)N/C(=C/c1ccco1)C(=O)Nc1cccc(C(=O)O)c1	14.0%	20.7%	-2.2%	373.9%
COc1ccc(C2CC(c3cccc(Cl)c3)n3nc(N)nc3N2)cc1 (stereo not drawn)	9.7%	7.6%	0.9%	9.28µM*
CCN(CC)S(=O)(=O)c1cc(NC(=O)C(=O)c2c(-c3ccccc3)cc3ccccn23)ccc1C	x	u	-5.5%	11.7µM*
CN(C)CCN(Cc1ccco1)S(=O)(=O)c1csc(C(N)=O)c1	22.7%	-10.3%	9.9%	8.28µM*
CCN(CC(=O)Nc1ccc(OC)cc1)C(=O)c1ccccc1Sc1ccccc1C#N	u	x	-1.6%	17.8%
